Test results as given in PubChem BioAssay AID2732 (Emory University Molecular Libraries Screening Center, 2010).
The campaign covered roughly 220,000 compounds. About 8,200 (3.7%) were called active.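 Rule for the calls: active = compounds that reduced the stress-induced luciferase reporter signal by more than about 70% of percent inhibition (limit read from the data); inactive = the rest.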 The full list was thinned out, with actives kept by preference.

Experiment: inhibitors of CHOP promoter induction, primary screen, cell-based, unfolded protein response, luciferase reporter (AID 2732);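 note: 0% = tunicamycin plus vehicle and 100% = wells without tunicamycin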
Details: CHO-K1 CHOP-promoter luciferase, tunicamycin-induced, 15-18 h; at 10 µM; stronger effect = higher value

inhibition, inactive:
C=CCSc1nnc(NC(=O)c2ccc(NC(C)=O)cc2)s1 6.97%
O=c1[nH]n(-c2cccc(Cl)c2)c2ncccc12 9.34%
CCOC(=O)c1sc(NC(=O)COc2ncnc3ccccc23)c(C(=O)OCC)c1C 43%
CS(=O)(=O)c1ccc2nc(NC(=O)c3ccc(N4CCCC4=O)cc3)sc2c1 -17%
O=C(NCc1ccccc1Cl)NC(=O)c1csc([N+](=O)[O-])c1 -5.11%
COc1ccccc1NC(=O)CCCc1c[nH]c2ccccc12 0.61%
CCOc1ccc(/C(O)=C2\C(=O)C(=O)N(c3ccc(OC)cc3)C2c2ccccc2[N+](=O)[O-])cc1 (stereo not given) -9.44%
O=C(/C=C/c1ccccc1)N/C(=C/c1ccccc1)C(=O)Nc1ccccc1O -0.94%
CCOC(=O)N1CCN(Cc2nc(N)nc(Nc3ccc(C)cc3)n2)CC1 30.1%
CC(=O)N(OCc1ccc(OC(C)C)c(Cl)c1)C(C)=O -4.06%
Clc1ccc(Cc2nnc(-c3cccs3)o2)cc1 -8.41%
S=c1[nH]nc(-c2ccccc2)n1/N=C/c1c[nH]c2ccccc12 30.5%
CSC1=NCCN1C(=O)Cc1cccc2ccccc12 13.7%
COc1ccccc1CNC(=O)Cn1c(=O)oc2cc(Cl)ccc21 4.18%
COc1ccc(C(=O)N/N=C2\CCS(=O)(=O)c3ccc(F)cc32)cc1OC -0.83%
CC1CCN(c2ccc([N+](=O)[O-])c(SCCO)c2)CC1 7.43%
O=C(Nc1nnc(-c2ccco2)o1)c1ccc(S(=O)(=O)N2CCOCC2)cc1 13.2%
O=c1cc(N2CCN(Cc3ccccc3)CC2)c(-c2ccccc2)n[nH]1 26.9%
O=C(Nc1ccc2c(c1)CCC2)c1cccc(S(=O)(=O)Nc2ccccc2Cl)c1 33.4%
CCOc1ccc(NC(=O)CN2CCN(CC(=O)Nc3ccc(OC)cc3)CC2)cc1 34.6%
CCOc1ccc(Cn2c(SCCCCC#N)nc3c2c(=O)n(C)c(=O)n3C)cc1OCC 17.3%
O=C(N/N=C/c1cccc2cccnc12)[C@H]1C[C@@H]1c1ccccc1 52.4%
Cc1cccc(NC(=O)c2ccc([N+](=O)[O-])o2)c1 -27%
CC(NC(=S)Nc1ccccc1)C(c1cccs1)N1CCOCC1 (stereo not given) -3.16%
C/C=N/N(c1ccccc1)c1ccccc1 12.3%
Cc1noc(C)c1S(=O)(=O)Nc1cc(C(F)(F)F)ccc1N1CCOCC1 13.3%
Cc1cccc(Cn2c(N3CCN(c4ccccc4)CC3)nc3c2c(=O)n(C)c(=O)n3C)c1 40.4%
Cc1ccsc1C(=O)OCC(=O)c1cc2ccccc2o1 67.4%
O=C(NC(=S)Nc1cccc2c(O)cccc12)c1cccc(Br)c1 32.1%
CCOC(=O)CNC(=O)CSc1nc2cccnc2n1CC 5.31%
COc1ccc(Cn2c(O)c(/C=C3/C=CC=N3)c(=O)[nH]c2=O)cc1 1.57%
Cc1nn(-c2ncc(C(F)(F)F)cc2Cl)c(=O)n1-c1ccccc1 -12.9%
O=C(c1ccc(F)cc1)n1c(=S)nc2ccccn21 20.7%
COCCn1c(SCC(=O)Nc2cc(OC)ccc2OC)nc2c(c1=O)SC(C)C2 (stereo not given) -5.89%
Cc1ccc(Cn2c(SCC(=O)N/N=C/c3ccccc3OCC(=O)O)nc3ccccc32)cc1 19.7%
COc1cccc(/C=N/Nc2ncc(C(F)(F)F)cc2Cl)c1O 46.9%
C=CCN(C(=O)Nc1ccc2c(c1)nc(C)n2C)c1ccccc1 -18.2%
NC(=O)C1=C[C@@H](c2csc3ccccc23)C[C@@H](OCc2ccc(CO)cc2)O1 36.3%
OC(c1ccccc1)C(CN1CCOCC1)c1ccccc1 (stereo not given) 9.34%
COC(=O)c1cccc(NS(C)(=O)=O)c1 27.4%
COc1ccc(NC(=O)C2=NNC(=O)CC2)cc1S(=O)(=O)N1CCCCC1 14.5%
COc1ccc(-c2csc(Nc3ccc(O)cc3)n2)cc1 18.9%
O=C(Nc1ccc(S(=O)(=O)N2CCOCC2)cc1)c1ccc2ncsc2c1 2.87%
COc1cccc(CC(=O)Nc2ccc(-c3csc(C)n3)cc2)c1 7.07%
CCC(=O)N1CCCc2ccccc21 -4.19%
CCOC(=O)NNC(=O)c1ccc(Cl)cc1 -19.9%

inhibition, active:
CCOC(=O)c1[nH]c2c(c1-c1ccccc1)C(=O)CC(c1ccc(Cl)cc1)C2 (stereo not given) 80.8%
CN(C)c1nc(=Nc2cccc(Cl)c2)ss1 74.4%
O=C(Cn1cc(C(F)(F)F)ccc1=O)N/N=C/c1ccc(Cl)cc1Cl 104%
Cc1cccc(N(C)C(=O)c2cc3c(=O)[nH]c4ccc(C)cc4c3s2)c1 80.4%
CCOc1ccc(S(=O)(=O)N2CCCCCC2)c2ccccc12 71.1%
Oc1cccc(C2c3[nH]c4ccccc4c3CCN2Cc2cnn(-c3ccccc3)c2)c1 (stereo not given) 106%
Cc1ccc2[nH]c(=O)c(-c3nc4c(C)cccn4c3NCc3ccco3)cc2c1 95.7%
Fc1ccccc1/C=C1\CCCC2=C1Nc1ncnn1C2c1ccccc1F (stereo not given) 108%
CCOc1ccc(S(=O)(=O)NCCSc2ccccc2)cc1 95.6%
O=C1N/C(=C/c2cccn2-c2ccccc2)C(=O)N1c1cccc(Cl)c1 86.8%
CCCCCOC(=O)NCCOC(=O)Nc1ccc(C(=O)OCC)cc1 83.8%
Cc1ccc(/C=N/NC(=O)COc2ccccc2-c2ccccc2)cc1 90.4%
C=CS(=O)c1sc(Cl)c(N2CCOCC2)c1[N+](=O)[O-] (stereo not given) 106%
Cc1ccc(-n2[nH]c(C)c(/C=N/NC(=O)c3cccc([N+](=O)[O-])c3)c2=O)cc1C 85.8%
